# Compounds without any hit were thinned out: in the full panel of roughly 79,000, 15% have a hit. Values without a mark were called inactive. Activity calls are given as the source filed them. No stated cut-off is given here; in the data, active means growth inhibition above about 70%; inactive means the rest. *1 amine or outer side, *2 acyl side, *3 side chain or, on linkers, in order; H or OH if unused. Where a SMILES comes first, the peptide text is derived from it. Bridges are numbered along the chain shown (N, C = ends). Roman numbers before positions name the chains, in order. [ ]: non-standard residue; d: D form. Actinocin(1to9) = Cc1c2oc3c(C)ccc(C(=O)[*:2])c3nc-2c(C(=O)[*:1])c(N)c1=O; NMeV = CN[CH](C(=O)O)C(C)C; Sar = CNCC(=O)O
# What was measured:
# [1] = NCI Yeast Anticancer Drug Screen. Data for the rad50 strain (AID 155);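 further: 0% = growth of vehicle-only cultures of the same strain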; details: S. cerevisiae rad50 strain growth inhibition, hits give high values
# Method in brief: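 Yeast carrying a defined DNA repair defect were exposed to test compounds, and growth was compared with vehicle-treated controls to give percent inhibition.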
# [2] = NCI Yeast Anticancer Drug Screen. Data for the mec2-1 strain (AID 157); details: S. cerevisiae mec2-1 strain, hits give high values
# Method in brief: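 Yeast mec2-1 mutant treated with compound. Readout: growth inhibition vs vehicle controls.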
# [3] = NCI Yeast Anticancer Drug Screen. Data for the sgs1 mgt1 strain (AID 161);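 further: 0% = growth of cultures given vehicle only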; details: S. cerevisiae sgs1 mgt1 strain, hits give high values
# Method in brief: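 Mutant yeast exposed to compound; growth scored against vehicle-only wells.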
# [4] = NCI Yeast Anticancer Drug Screen. Data for the cln2 rad14 strain (AID 165);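 further: 0% = growth equal to vehicle treated cultures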; details: S. cerevisiae cln2 rad14 strain, hits give high values
# Method in brief: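 cln2 rad14 yeast strain; compound exposure; growth inhibition read vs vehicle controls.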
# [5] = NCI Yeast Anticancer Drug Screen. Data for the bub3 strain (AID 167); details: S. cerevisiae bub3 mutant strain, hits give high values
# Method in brief: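 Compounds were applied to a genetically altered yeast strain carrying a cell-cycle control defect. Growth inhibition was scored against vehicle-treated controls.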
# [6] = NCI Yeast Anticancer Drug Screen. Data for the mlh1 rad18 strain (AID 175); details: S. cerevisiae mlh1 rad18 strain growth inhibition, hits give high values
# Method in brief: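 Yeast w/ defined DNA-repair lesions; compound exposure; growth vs vehicle controls → % inhibition.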
# [7] = at 5.0 µM (retest, dose inferred, filed as 0.5)
# [8] = at 50.0 µM (retest, dose inferred, filed as 5.0)
SMILES,"growth inhibition [1, 7]","growth inhibition [1, 8]",growth inhibition ([1]; at 50.0 µM),"growth inhibition [2, 7]","growth inhibition [2, 8]",growth inhibition ([2]; at 50.0 µM),"growth inhibition [3, 7]","growth inhibition [3, 8]",growth inhibition ([3]; at 50.0 µM),"growth inhibition [4, 7]","growth inhibition [4, 8]",growth inhibition ([4]; at 50.0 µM),"growth inhibition [5, 7]","growth inhibition [5, 8]",growth inhibition ([5]; at 50.0 µM),"growth inhibition [6, 7]","growth inhibition [6, 8]",growth inhibition ([6]; at 50.0 µM)
Nc1ccc(Oc2ccccc2)c(Cl)c1,10%,91% (active),97.6% (active),-15%,30%,92.5% (active),4%,61%,97.6% (active),3%,60%,93.5% (active),69%,52%,90.5% (active),7%,72% (active),98% (active)
CC(C)c1ccc(Nc2n[nH]c(=S)s2)cc1,39%,82% (active),86.1% (active),32%,79% (active),83% (active),35%,68%,87.8% (active),22%,85% (active),84.6% (active),33%,94% (active),87.5% (active),41%,82% (active),84.1% (active)
COc1cc(NC(=O)C2=C(C)NC(C)=C(C(=O)Nc3cc(OC)c(Cl)cc3OC)C2c2cccc([N+](=O)[O-])c2)c(OC)cc1Cl,-24%,96% (active),96.7% (active),5%,97% (active),76.3% (active),6%,95% (active),96.9% (active),-31%,96% (active),95.8% (active),27%,97% (active),95.5% (active),-14%,96% (active),96.9% (active)
Cc1cc(Br)c2nsnc2c1[N+](=O)[O-],33%,94% (active),54.4%,43%,97% (active),78.5% (active),30%,85% (active),80.8% (active),32%,88% (active),71.2% (active),20%,87% (active),68.7%,37%,95% (active),77.9% (active)
COc1ccc(C(Cn2ccnc2)Sc2ccc(Cl)c(Cl)c2)cc1 (configuration not stated),74% (active),97% (active),92.9% (active),60%,97% (active),93.8% (active),72% (active),97% (active),88.7% (active),47%,86% (active),90.7% (active),76% (active),98% (active),86.5% (active),81% (active),96% (active),91.3% (active)
COC(=O)C(=[N+]=[N-])C(=O)c1ccc([N+](=O)[O-])o1,32%,98% (active),56.1%,10%,99% (active),55.5%,18%,98% (active),51.8%,8%,99% (active),98.5% (active),6%,99% (active),48.5%,25%,99% (active),98.7% (active)
CCc1oc2ccccc2c1C(=O)c1cc(Br)c(O)c(Br)c1,29%,99% (active),99.2% (active),11%,100% (active),99.3% (active),8%,99% (active),99.2% (active),8%,100% (active),99% (active),1%,99% (active),99.3% (active),18%,99% (active),99.2% (active)
CC1(C)CCCC2=C1C(=O)N(SC(Cl)(Cl)Cl)C2=O,98% (active),99% (active),90.3% (active),99% (active),99% (active),93.1% (active),100% (active),99% (active),90.5% (active),99% (active),99% (active),91.3% (active),100% (active),99% (active),89.9% (active),98% (active),99% (active),90.1% (active)
"CCC(C)C1NC(=O)C(NC(=O)c2c3nc4c(C(=O)NC5C(=O)NC(C(C)CC)C(=O)N6CCCC6C(=O)N(C)CC(=O)N(C)C(C(C)C)C(=O)OC5C)ccc(C)c4oc-3c(C)c(=O)c2N)C(C)OC(=O)C(C(C)C)N(C)C(=O)CN(C)C(=O)C2CCCN2C1=O (configuration not stated) (I: TIP[Sar][NMeV] / II: TIP[Sar][NMeV]; ester I:1-I:C, II:1-II:C; linker I:N-II:N via Actinocin(1to9); configuration not given here)",66%,98% (active),91% (active),33%,99% (active),93.7% (active),32%,98% (active),92.5% (active),38%,97% (active),90.7% (active),43%,99% (active),92.6% (active),67%,98% (active),88.3% (active)
S=C(S)OCN1CCOCC1,80% (active),32%,98.1% (active),59%,23%,98.2% (active),70% (active),28%,96.8% (active),58%,20%,97.3% (active),55%,27%,98.8% (active),51%,35%,98.2% (active)
O=C(CCl)N1c2ccccc2Sc2c1ccc1ccccc21,25%,90% (active),82.7% (active),39%,90% (active),63.9%,47%,94% (active),90.6% (active),20%,69%,19.8%,56%,91% (active),72.2% (active),46%,90% (active),83.4% (active)
C=c1c2ccccc2oc2nc3[nH]c(N)c(C#N)c(N)c3c(=N)c12,16%,82% (active),74% (active),1%,70% (active),75% (active),11%,79% (active),73.8% (active),17%,74% (active),48.5%,18%,79% (active),81.7% (active),7%,75% (active),69.2%
CCCCCCCCCCCCSC(=N)N,86% (active),98% (active),51.3%,21%,99% (active),99% (active),84% (active),98% (active),46.5%,20%,98% (active),97.2% (active),72% (active),95% (active),98.7% (active),49%,99% (active),64.2%
O=C1C=CC(O)=CC1=P(c1ccccc1)(c1ccccc1)c1ccccc1,2%,11%,48.1%,-1%,6%,-8.55%,-1%,2%,47.5%,-2%,-3%,7.4%,-4%,2%,25.9%,3%,8%,34.5%
CC1=CC[C@@H]2[C@@H](CC[C@@]2(C)O)C(C)(C)[C@H]1CC[C@@H]1[C@@]2(C)CCC(=O)C(C)(C)O[C@@H]2CC[C@]1(C)O,20%,57%,74.8% (active),13%,37%,62.9%,-1%,78% (active),72.2% (active),16%,70% (active),55.2%,10%,73% (active),62.1%,25%,62%,22.9%
COc1ccc2c(c1OC)OCC(CN(C)C)C2=O (configuration not stated),-20%,98% (active),97% (active),2%,99% (active),99.3% (active),23%,98% (active),99% (active),5%,99% (active),96.3% (active),1%,99% (active),93.9% (active),-4%,98% (active),99.2% (active)
c1ccc(-c2cc3cc4ccccc4cn3c2)cc1,58%,93% (active),83.8% (active),43%,94% (active),83.8% (active),52%,97% (active),88.8% (active),35%,84% (active),82.8% (active),53%,97% (active),86.3% (active),61%,95% (active),86.7% (active)
Nc1ccc(C(=O)/C=C/c2ccccc2)cc1,6%,57%,67.8%,12%,58%,85.3% (active),11%,75% (active),78.1% (active),4%,21%,8.95%,5%,81% (active),94.5% (active),4%,53%,96.3% (active)
CCCCCCCCCCCC1N=C(N)N=C(N)N1c1cccc(Br)c1 (configuration not stated),99% (active),97% (active),97.5% (active),100% (active),97% (active),97.7% (active),98% (active),98% (active),99.2% (active),99% (active),96% (active),96.2% (active),99% (active),98% (active),97% (active),99% (active),97% (active),98.3% (active)

# Source: PubChem BioAssay (NCI)
